An excerpt weighted towards active compounds, which were near 21% of everything screened.
Pf growth 48h – inhibits P. falciparum growth in the first generation, 48 h | Potency, µM (top dose mostly 28.7 µM), hits mostly inhibitors | 310,000 tested, 5.9% active | P. falciparum luciferase growth in erythrocytes, 48 h | AID 504832
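Luciferase-expressing P. falciparum in infected erythrocytes (2% hematocrit, 0.1% parasitemia final) in RPMI 1640/0.5% Albumax were exposed to compound for 48 hours at 37 C, 5% CO2; growth read as luminescence.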
NS1 function inh – blocks influenza NS1 protein function; Potency, µM (titrated, usually from 46.1 µM); 270,000 tested, 0.4% active; AID 2326; calls by dose curve; further: actives are rising curves; nearly all actives have a fitted effect of over 50% in size
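Read-out: OD600 growth recovery of NS1-expressing budding yeast. Cells grown overnight at 30C in -URA glucose medium, washed, resuspended and diluted 1:100 in 2% galactose assay medium, pH 6.0. Same strain lacking NS1 served as positive control.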
SARS PLP yeast – SARS-CoV PLP inhibition in yeast; AID 485353; 330,000 tested, 0.19% active; Potency, µM (top dose mostly 32.9 µM), hits mostly activators; S. cerevisiae expressing SARS-CoV PLpro, growth rescue; calls by dose curve; further: nearly all actives have a fitted effect of over 55% in size
Pf growth 96h – P. falciparum growth inhibition at 96 hours. P. falciparum luciferase reporter growth, 96 h. Potency, µM (top dose mostly 28.7 µM), hits mostly inhibitors. 320,000 tested, 6.9% active. AID 504834
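Cell-based qHTS: luciferase-tagged P. falciparum in erythrocytes (2% hematocrit, 0.05% parasitemia final) incubated with compounds for 96 hours, 37 C, 5% CO2; luciferase detection reagent then added and luminescence measured.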
Shiga inhibitor – inhibitors of Shiga toxin in Vero cells; Vero cells, Shiga toxin protein synthesis inhibition reporter; AID 2315; inhibition, % at 38.7 µM; 290,000 tested, 9.2% active; in the data active means inhibition mostly above about 28%, no sharp cut-off; inactive means mostly below about 43%
Cycloheximide cs – counter-screen hit for Shiga toxin inhibitors, cycloheximide | 300,000 tested, 12% active | AID 2314 | cell reporter, cycloheximide protein synthesis inhibition counterscreen | max response, %; in the data active means max response mostly above about 13%, no sharp cut-off; inactive means mostly below about 14%; further: read at 38.3 µM for the half of the compounds with a filed dose
Each line names hits and unclear results; the compound was inactive in the other large screens. Unless noted, the call rests on the fitted dose curve; in most records, active means well fitted inhibition curve with a large enough effect; inconclusive means small, poorly fitted or top-dose-only effect, or another doubt; inactive means no such curve, though single readings can be large or run the other way.

O=C(Nc1ccccc1)OC1CC2CC1C1CCCC21 (stereo not given)	Shiga inhibitor 94, Cycloheximide cs 51
O=C(COC(=O)/C=C/c1ccc(Cl)cc1Cl)NCc1ccco1	none
CC(=O)c1ccc(Oc2cnccn2)cc1	none (no result: NS1 function inh)
CC(C)c1ccc(N(CC(=O)NCCSC(C)(C)C)S(C)(=O)=O)cc1	Cycloheximide cs 31.1 (no result: Pf growth 48h)
Cc1cc(NC(=O)CN2CCN(S(=O)(=O)c3ccc(Cl)cc3)CC2)no1	none (no result: Pf growth 96h)
COc1cccc2cc(C(=O)NCCN3CCOCC3)c(=O)oc12	none
COc1ccccc1CC(=O)Nc1ccc(-c2noc(COc3ccc(Br)cc3)n2)cc1	none (no result: Pf growth 48h)
O=C(C1CCN(S(=O)(=O)c2cccc3cccnc23)CC1)N1CCN(C2CCCCC2)CC1	Pf growth 48h inconclusive
Cc1cccc2sc(N(CCN(C)C)C(=O)C3CCN(S(=O)(=O)c4cccs4)CC3)nc12	Pf growth 48h 12µM, Pf growth 96h inconclusive (no result: NS1 function inh, Shiga inhibitor, Cycloheximide cs)
CCCOC(=O)c1ccc(Oc2cn[nH]c2-c2ccc(OCC)cc2O)cc1	Pf growth 48h 4.65µM (no result: Pf growth 96h)
C/C=C(/C)C(=O)O[C@H]1C[C@@]2(C)O[C@H]2[C@@H](OC(C)=O)C2(C)CC[C@@](O)(C(C)C)C12 (stereo not given in full)	none (no result: Pf growth 48h, NS1 function inh, SARS PLP yeast, Pf growth 96h)
O=C(CNC(=O)c1ccccc1F)N/N=C/c1cc(Br)ccc1OC(=O)/C=C/c1ccco1	Pf growth 48h 10µM, Pf growth 96h inconclusive
O=C(N/N=C/c1c(O)n(CCc2ccccc2)c(=O)[nH]c1=O)c1ccccc1	Shiga inhibitor 31, Cycloheximide cs 30
O=C(O)c1ccc(C2NCC(c3ccccc3Cl)c3c2[nH]c2ccccc32)cc1 (stereo not given)	none
CCn1c(=O)n(CC(=O)Nc2ccc(F)cc2)c(=O)c2ccccc21	none (no result: NS1 function inh)
CC(=O)Nc1ccc(S(=O)(=O)N2CCN=C2SCc2ccccc2C)cc1	none
COc1cccc(C(=O)Nc2ccc3c(c2)OCO3)c1OC	Shiga inhibitor 89, Cycloheximide cs 48
Cc1cccc(-n2c(O)c(/C=C3/C(c4ccccc4)=Nc4ccccc43)c(=O)[nH]c2=O)c1	Pf growth 48h 10.4µM, Pf growth 96h 11.7µM, Shiga inhibitor 32.3, Cycloheximide cs 20.0
COc1ccc(CCN(C(=O)C(F)(F)F)C(C(=O)NC2CCCCC2)c2ccc(C)s2)cc1OC (stereo not given)	Pf growth 48h 4.1µM, Pf growth 96h inconclusive
Cc1cc(N2CCOCC2)n2ncc(-c3ccccc3)c2n1	Shiga inhibitor 100, Cycloheximide cs 34 (no result: Pf growth 96h)
O=C(Nc1ccccc1C(F)(F)F)N1CCCC(O)C1 (stereo not given)	Pf growth 96h inconclusive
O=C(CSc1nnc(Cc2ccccc2)o1)c1ccc(F)cc1	Cycloheximide cs 8.0
Cc1cc2occ(CC(=O)OCC(=O)Nc3sc4c(c3C#N)CCC(C)C4)c2cc1C (stereo not given)	none
S=C(Nc1cccc(Cl)c1Cl)Nn1cnnc1	Pf growth 96h 2.3µM
COc1ccc(OCC(=O)OCC(=O)NC2CC2)cc1	none (no result: NS1 function inh, Shiga inhibitor, Cycloheximide cs)
O=C(Nc1ccc(N2CCOCC2)c(Cl)c1)c1ccco1	Cycloheximide cs 34
COCCC(=O)Nc1ccc2c(c1)CN(C(=O)c1ccc(CSC)o1)CC2	Pf growth 48h inconclusive, Pf growth 96h 13µM
O=C(N/N=C/c1c(O)n(C2CCCCC2)c(=S)[nH]c1=O)c1ccccc1	Shiga inhibitor 48
COc1ccc(S(=O)(=O)N2CCCCCC2)cc1N(C)S(=O)(=O)c1ccc(Cl)cc1	Pf growth 48h inconclusive, Pf growth 96h inconclusive
Oc1cc(NCc2ccccc2)cc2cccnc12	Pf growth 48h 1.9µM, Pf growth 96h 2.6µM (no result: NS1 function inh, Shiga inhibitor, Cycloheximide cs)
CCn1ncc(CN2CCC(Oc3cc(C(=O)NC4CC4)ccc3OC)CC2)c1C	Pf growth 96h 1µM
Cc1ccc(C)c(NC2=C(Cl)C(=O)OC2OC(C)C)c1 (stereo not given)	none (no result: NS1 function inh)
Cc1cccc(CCN2C(Nc3ccccc3)=NC[C@@H]2CC(C)C)c1	Pf growth 48h 10µM, Pf growth 96h inconclusive (no result: NS1 function inh, Shiga inhibitor, Cycloheximide cs)
CC(=O)Nc1ccc(NC(=O)Oc2ccccc2)cc1	Pf growth 96h inconclusive
O=C(Oc1ccc2ccccc2c1Br)N1CCCCCC1	Shiga inhibitor 116.9, Cycloheximide cs 35.6
c1csc(-c2nn3c(C4COc5ccccc5O4)nnc3s2)c1 (stereo not given)	Pf growth 48h inconclusive, Shiga inhibitor 45.0, Cycloheximide cs 36.1 (no result: Pf growth 96h)
CCCCCCCN1C(Nc2ccccc2)=NC[C@@H]1Cc1ccccc1	Pf growth 48h inconclusive, Pf growth 96h 5.2µM
CCCCn1c(N)c(N(Cc2ccccc2OC)C(=O)c2cc(CC)c(C)s2)c(=O)[nH]c1=O	Pf growth 48h 13µM, Pf growth 96h inconclusive (no result: NS1 function inh, Shiga inhibitor, Cycloheximide cs)
COC(=O)Nc1ccc(S(=O)(=O)N2CCC(C(=O)N(C)C3CCCCC3)CC2)cc1	Pf growth 48h inconclusive, Pf growth 96h inconclusive (no result: NS1 function inh)
CC(=O)N1CCN(c2ccc(NC(=O)c3ccco3)cc2Cl)CC1	SARS PLP yeast inconclusive, Pf growth 96h inconclusive, Shiga inhibitor 43, Cycloheximide cs 17
